# A selection: hits, their analogues and other compounds. The true share with any hit is near 19%.
# TDP1 cell noCPT: qHTS for Inhibitors of human tyrosyl-DNA phosphodiesterase 1 (TDP1): qHTS in cells in absence of CPT. DT40 Tdp1-/- hTDP1 cells, no CPT, ATP luminescence, 48 h. Potency, µM (top dose mostly 46.2 µM), without a hit: top-dose activity change, negative = growth inhibition, hits mostly inhibitors. 420,000 compounds, 15% hits. AID 686978, 2013; note: nearly all actives have a fitted effect of over 55% in size
#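 Growth kinetics read by CellTiter-Glo luminescence after ≥48 hr at 37 °C. Cells: DT40 Tdp1-/- stably carrying human TDP1, 400 per well, compound exposure in the absence of CPT (DMSO vehicle).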
# KB-V1 MDR tox: KB-V1 MDR subline cytotoxicity; KB-V1 MDR cells viability, CellTiter-Glo, 72 h; Potency, µM (doses to about 46.1 µM), actives largely listed as cytotoxic; 400,000 compounds, 3.4% hits; AID 1347076; note: nearly all actives have a fitted effect of over 60% in size
#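 KB-V1 cells (P-gp-expressing MDR subline of KB-3-1) in phenol-red-free DMEM with 10% FBS were exposed to library compounds over a concentration series for 72 h at 37 degrees C. Viability read by CellTiter-Glo luminescence; concentration-effect curves fitted after normalization.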
# KB-3-1 tox: KB-3-1 parental cell cytotoxicity. Potency, µM (doses to about 46.1 µM), actives largely listed as cytotoxic. KB-3-1 viability, CellTiter-Glo ATP luminescence, 72 h. AID 1347075. 400,000 compounds, 1.4% hits; note: nearly all actives have a fitted effect of over 60% in size
#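 Here the drug-naive KB-3-1 line serves as comparator for MDR sub-line selectivity; cells received compound titrations, 72 h at 37 °C, then CellTiter-Glo readout.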
# HT1080NT lethal: kills 2HG-producing HT-1080-NT fibrosarcoma cells; HT-1080-NT fibrosarcoma viability, CellTiter-Glo ATP luminescence, 48 h; Potency, µM (top dose mostly 46.1 µM), inactives show top-dose activity, negative = less viability, usual class: cytotoxic; 360,000 compounds, 1.6% hits;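 note: NT is the 2HG producing partner of a matched IDH1 knockdown line; 0% = DMSO-treated cells and -100% = media-only wells without cells; nearly all actives have a fitted effect of over 55% in size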
#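 A 48-hour cytotoxicity screen used HT-1080-NT cells plated 2 hours before compound delivery. ATP-based CellTiter-Glo luminescence measured viability, normalized to DMSO and no-cell controls.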
# HT1080 IDH1KD tx: kills HT-1080 cells with IDH1 knockdown | HT-1080 IDH1 knockdown viability, ATP luminescence, 48 h | Potency, µM (top dose mostly 46.1 µM), without a hit: top-dose activity, negative = toxicity, actives largely listed as cytotoxic | 360,000 compounds, 2% hits | AID 686971;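 note: 0% = DMSO wells and -100% = cell-free medium wells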
#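 After a 2 h attachment period, IDH1KD HT-1080 cells took pin-transferred compound for 48 h at 37 °C; ATP-based luminescence after 10 min room-temperature reagent incubation reported viability.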
# DT40 TDP1 CPT: DT40-hTDP1 cell growth loss with CPT; 420,000 compounds, 12% hits; chicken DT40 Tdp1-/-;hTDP1 cells + 20 nM CPT, ATP luminescence, 48 h; Potency, µM (top dose mostly 46.2 µM), for the others: top-dose activity change, negative = growth inhibition, usual class: inhibitors; note: nearly all actives have a fitted effect of over 55% in size
#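 Chicken DT40 Tdp1-/- cells stably complemented with human TDP1 were seeded at 400 cells/well in medium containing 20 nM camptothecin, exposed to pin-transferred compounds, and grown at 37 °C for at least 48 hr. Viability was read as ATP luminescence.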
# * marks the source's active call; other numbers are inactive results; i = inactive; ? = inconclusive; . = not tested or not shown; ! = not confirmed by another sample; [ ] = remark or other dose. Calls come from the whole dose curve; as a rule, active = well fitted curve in the direction sought with a large enough effect; inconclusive = small, poorly fitted or top-dose-only effect, or another doubt; inactive = no such curve, though single readings can be large; an effect the other way counts as inactive or inconclusive. Unless noted, % is set by controls: 0 for no effect and ±100 for the full control effect; potency is the fitted concentration of half-maximal effect.
SMILES,TDP1 cell noCPT,KB-V1 MDR tox,KB-3-1 tox,HT1080NT lethal,HT1080 IDH1KD tx,DT40 TDP1 CPT
Cc1ccc(C(=O)NCc2ccccc2)cc1NC(=O)c1nsc2ccccc12,16µM*,?,?,.,.,?
CCOC(=O)c1c(C)[nH]c(CCC(=O)Nc2cc(Cl)ccc2OC)c1C,21µM*,.,.,.,.,18µM*
CCN(CC)S(=O)(=O)c1ccc(NC=C(C#N)C#N)cc1,?,i,i,-1%,1%,-23%
COc1ccc(S(=O)(=O)N(CC(=O)NC2CC2)Cc2ccccc2)cc1,-6%,i,i,3%,0%,4%
CN1CCc2c(sc3c2C(=O)NC(c2ccc(C(C)(C)C)cc2)N3)C1 (stereo not given),13µM*,i,i,.,.,?
COC(=O)c1ccc(NC(=S)NC(=O)C2CCC2)cc1,13%,i,i,?,17%,0%
N#CCCN(Cc1ccccc1)C(=O)CCC(=O)c1ccc(F)cc1,-21%,i,i,10%,11%,-16%
CC1(C(=O)Nc2cccc(C(F)(F)F)c2)Cc2c(-c3ccccc3)ccnc2O1 (stereo not given),?,i,i,?,?,?
COc1ccccc1NS(=O)(=O)c1ccc(-c2cc(C)no2)s1,7.3µM*,?,7.3µM*,?,?,7.3µM*
COc1ccc(C(=O)Nc2ccc(-c3nc4cc(C)ccc4o3)c(O)c2)cc1,-9%,.,.,.,.,?
O=C1OCCC1Sc1nnnn1-c1ccc(Cl)cc1 (stereo not given),-3%,i,i,11%,12%,4%
CCC(=O)Oc1ccc2ccccc2c1CNC(=O)c1ccccc1,?,15µM*,?,-10%,0%,?
CCc1ccc(CNC(=O)C2CCN(c3nnc(-n4c(C)ccc4C)s3)CC2)cc1,8.2µM*,.,.,.,.,?
COc1ccc(-n2ncc(C(=O)N3CCN(c4ccc(F)cc4)CC3)c2C)cc1,?,?,i,-10%,-5%,-29%
C[C@@H]1CN([C@@H](C)CO)C(=O)c2cc(NC(=O)c3ccccc3)ccc2O[C@@H](C)CCCCO[C@@H]1CN(C)Cc1ccc(C(F)(F)F)cc1,7.3µM*,i,?,-28%,?,9.2µM*
Cc1ccc(NS(=O)(=O)c2cccc(C(=O)N3CCN(C(=O)c4ccco4)CC3)c2)cc1,?,i,i,-2%,-7%,-25%
Cc1ccccc1-c1nc(CN2CCC(C(=O)NCCCN3CC(C)CC(C)C3)CC2)c(C)o1 (stereo not given),?,i,?,-17%,-28%,23µM*
Cc1ccc(NC(=O)CNc2ccccc2CN(C)C2CCCCC2)cc1,?,i,i,-24%,-19%,?
CCN(C(=O)CSc1nnc(-c2c[nH]c3ccccc23)n1C1CC1)C1CCS(=O)(=O)C1 (stereo not given),5%,i,i,0%,4%,7%
C=CCNC(=O)Nc1ccc2nc(C)sc2c1,?,i,i,3%,21%,16µM*
Cc1nc(-c2c(C(F)(F)F)noc2-c2ccc(O)cc2O)cs1,?,i,i,-19%[9.24 µM],?,?
Oc1cc(-c2ccc(N3CCCCC3)nc2)cc2cccnc12,.,?,5.2µM*,.,.,.
Cc1ccc(C)c(CN2C(=O)c3ccccc3S(=O)(=O)c3ccc(C(=O)Nc4cc(F)ccc4F)cc32)c1,.,i,i,.,.,.
COc1ccc(NC(=O)C2(C)Cc3c(-c4ccc(NC(C)=O)cc4)ccnc3O2)cc1OC (stereo not given),13µM*,i,i,-1%,-11%,?
Cc1ccc(-n2ncc(C(=O)NCCN3CCc4ccccc4C3)c2C2CCNCC2)cc1C,21µM*,?,i,.,.,21µM*
CC(C)(C)c1csc(NC(=O)c2ccc3nccnc3c2)n1,18µM*,i,i,0%,2%,16µM*
CCc1ccccc1NC(=O)c1cnc(N2CCCCC2)c2ccccc12,?,i,i,.,.,18µM*
COc1ccc(CNCC(=O)Nc2ccccc2-n2cccc2)cc1,6.5µM*,?,?,?,?,8.2µM*
COc1ccc(N2CCN(C(=O)c3cccc(NC4=NC5CS(=O)(=O)CC5S4)c3)CC2)cc1 (stereo not given),24%,i,?,26%,11%,-5%

# Screening data from PubChem BioAssay.
